The text below walks through data of PubChem BioAssay AID624354 (Sanford-Burnham Center for Chemical Genomics, 2012).

Screen size: about 360,000 compounds; about 3,800 (1.1%) were called active. The full list was thinned out, with actives kept by preference. Values without a mark were called inactive.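 How the source made its calls: active means compounds causing at least 50% loss of cell viability in the single-dose screen, relative to plate controls; inactive means the rest.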

A short description of this test: TRAIL-exposed caspase-8 expressing cell killing – NB7+C8 cells, ATPlite luminescence, TRAIL sensitizer project, primary screen (AID 624354). The following applies: at 10 µM, stronger effect = higher value. (In general: Cellular ATP, detected with luciferase, serves as a proxy for viable cell number.)
Regarding `OCC1(Cc2ccccc2C(F)(F)F)CCN(Cc2cccc3cnccc23)CC1`, the inhibition (viability loss, TRAIL sensitization) is 2.15%. To `Cc1cccc(CC2(O)C(=O)Nc3ccccc32)n1` (centres undefined) belongs -8.54%; to `CN(C(=O)Nc1ccc(Cl)cc1)n1cnc2ccccc2c1=O`, 7.39%; to `CNc1nc(SC)nc(N(C#N)CC(=O)OC)n1`, -0.928%. As for `Cc1ccc(-c2ccc(CN3C(C(C)C)C(=O)N(Cc4cn(CCC5OCCO5)nn4)CCS3(=O)=O)cc2)cc1` (centres undefined), the inhibition (viability loss, TRAIL sensitization) is -2.12%. Under `COc1ccc(C(=O)NCC[N+](C)(C)C)cc1` stands -3.08%.

Regarding `COC(=O)Cc1[nH]n(-c2nc3ccccc3s2)c(=O)c1C(C)=Nc1ccc(OC)cc1`, the inhibition (viability loss, TRAIL sensitization) is 61.1% (active). To `CN1CCN(c2ccc(NC(=O)c3ccc4c(c3)OCCO4)cc2Cl)CC1` belongs 42.3%. Take `CN1CCC(CN)(N2CCN(c3ccccc3)CC2)CC1`: the inhibition (viability loss, TRAIL sensitization) is 6.93%.

Take `O=C(CN1CCN(C/C=C/c2ccccc2)CC1)Nc1ccc(F)cc1F`: the inhibition (viability loss, TRAIL sensitization) was 8.21%. Under `CN1OC[C@@H]2CN(C(=O)c3ccc(-c4ccccc4)cc3)[C@H](c3ccc(-c4cccc(F)c4)cc3)C[C@@H]21` stands -16.6%; under `O=C(CCc1ccccc1)NCCc1cccs1`, -4.77%; under `CN(CC(=O)Nc1cccc(F)c1)C(=O)C1CC(=O)N(CCc2ccccc2)C1` (centres undefined), 0.466%. Under `Cc1ccc(-c2cc(C(=O)N/N=C/C=C/c3ccccc3)n[nH]2)o1` stands 0.486%; under `Cc1ccc(C(=O)Nc2ccc(C)c(S(=O)(=O)N(C)C)c2)s1`, 61.7% (active); under `Cc1cc(O)ccc1NC1=CC(=O)CC(C)(C)C1`, 1.23%. Consider `Cn1c(SCC(=O)Nc2ccc(Br)cc2F)nnc1-c1ccco1`, for which the inhibition (viability loss, TRAIL sensitization) was -0.204%. Under `N#CCCn1ncc2ccccc21` stands -30.7%; under `COC(=O)c1sc(NC(=O)c2ccc(OC)cc2OC)nc1C`, 82.4% (active).

As to `COC(=O)N(NC(=O)C(O)(C(C)C)C(C)C)c1ccccc1`, the inhibition (viability loss, TRAIL sensitization) was 21.8%. Under `COc1ccc(C2CC(c3ccccc3)=NN2C(=O)CSc2nccc(=O)[nH]2)cc1` (centres undefined) stands 25.2%; under `CCOc1ccc(-c2ccc(SCC(=O)N3CCOCC3)nn2)cc1`, 50.6% (active); under `CCOC(=O)c1c(NC(=O)COC(=O)c2ccc(S(=O)(=O)C(F)F)cc2)sc(C(=O)N(C)C)c1C`, -18.3%. As to `Cc1nc2nc[nH]n2c(=O)c1NC(=O)c1cccc(OCC(C)C)c1`, the inhibition (viability loss, TRAIL sensitization) was -7.44%. To `O=C(Nc1cccc(F)c1)N1C2CCC1CC(O)(c1cccnc1)C2` (centres undefined) belongs -0.997%; to `CC(C)CNC(=O)COC(=O)c1ccccc1OCC(=O)Nc1ccc(Br)cc1`, 5.47%. Take `COc1ccc(-c2cc3nc(NCCOc4ccccc4)ccn3n2)cc1`: the inhibition (viability loss, TRAIL sensitization) was 2.79%. To `CC1CCCC(NC(=O)c2cc(-c3ccncc3)nc3ccccc23)C1C` (centres undefined) belongs 11.9%; to `Cc1ccccc1OCC(=O)Nc1nc(C)c(C(=O)N(C)C)s1`, 3.67%; to `CCOC(=O)/C(=C\c1ccc([N+](=O)[O-])cc1)C(=O)c1cc(C(C)=O)c(Nc2ccccc2)s1`, 85.2% (active).

For `COC(=O)c1sc(NC(=O)COC(=O)C2CCC2)c(C(=O)OC)c1C`, the inhibition (viability loss, TRAIL sensitization) was -0.357%.

Turning to `COc1cccc(CNC(=O)C2CCCN(S(=O)(=O)N3CC(C)CC(C)C3)C2)c1` (centres undefined), the inhibition (viability loss, TRAIL sensitization) was -1.49%. Under `CC(=O)Nc1ccc2nc(NC(=O)CS(=O)(=O)c3ccc(F)cc3)sc2c1` stands -11.1%; under `COC(=O)C[C@@H]1C=C[C@@H](NC(=O)c2cccnc2)[C@@H](CO)O1`, -8.25%.

For `CCOC(=O)C(NS(=O)(=O)c1ccc(C)cc1)(C(F)(F)F)P(=O)(OCC(C)C)OCC(C)C` (centres undefined), the inhibition (viability loss, TRAIL sensitization) is 27.5%.

Consider `O=C(Nc1ccc(Cl)cn1)c1ccc2c(c1)OCCO2`, for which the inhibition (viability loss, TRAIL sensitization) is 64% (active).

For the compound `CN(C)CCCN(C(=O)c1ccc(S(=O)(=O)N2CCCc3ccccc32)cc1)c1nc2ccc(F)cc2s1`, the inhibition (viability loss, TRAIL sensitization) was 49.7% (active).

In the case of `CCc1c(C)c2ccc(OC3CCCCC3=O)cc2oc1=O` (centres undefined), the inhibition (viability loss, TRAIL sensitization) is -0.131%. Under `COc1ccc(OC)c(/C=C/C(=O)c2ccc3c(c2)OCO3)c1` stands 12.1%; under `COc1ccc(-c2cc3ccc(OCc4nn[nH]n4)cc3oc2=O)cc1`, 56.7% (active); under `Cn1c(N)c(C(=O)COC(=O)/C=C/c2ccc(OC(F)F)cc2)c(=O)n(C)c1=O`, -6.75%. Take `CC(C)C[C@@H](COc1ccccc1)N1CCN(CC(C)C)CCC1=O`: the inhibition (viability loss, TRAIL sensitization) was -6.68%. Consider `COCOc1cccc(CN2CCC(C)(Oc3ccc(SC)cc3)C2)c1` (centres undefined), for which the inhibition (viability loss, TRAIL sensitization) is 10.9%.

`COc1cccc(/C=N/Nc2cc(C)nc(-c3ccccc3O)n2)c1O`: the inhibition (viability loss, TRAIL sensitization) is 56.9% (active).

For the compound `CCc1ccc2oc(-c3ccc(N)cc3)nc2c1`, the inhibition (viability loss, TRAIL sensitization) is 74.9% (active). Under `Cn1c(=O)[nH]c(=O)c2c1[nH]c(=S)n2Cc1ccccc1` stands 7.43%; under `NC(=O)c1ccc(N2CCOCC2)nc1`, -4.39%. Under `Oc1ccc(/C=N/Nc2nc(-c3ccccc3F)nc3ccccc23)c(O)c1` stands 60.2% (active); under `O=[N+]([O-])c1ccc(N=NNc2ccc([N+](=O)[O-])cc2)cc1`, 13.8%. To `N#Cc1ccc(C(=O)Nc2nc(-c3cccs3)c(C(=O)C(F)(F)F)s2)cc1` belongs 53.5% (active).

With `N#CCCC(C#N)(c1cccnc1)N1CCOCC1` (centres undefined), the inhibition (viability loss, TRAIL sensitization) is -12.1%.

For `N#Cc1c(-c2cccs2)nc(SCC(=O)c2ccc(Br)cc2)[nH]c1=O`, the inhibition (viability loss, TRAIL sensitization) was -12.9%. `CCOC(=O)c1[nH]c(C)c(C(=O)OCC(=O)N2c3ccccc3CC2C)c1C` (centres undefined): the inhibition (viability loss, TRAIL sensitization) was 6.75%.

Consider `O=C(O)Cc1ccc(NCc2ccccc2Cl)cc1`, for which the inhibition (viability loss, TRAIL sensitization) is 8.54%.

Take `Cc1c(C2=CCN(S(=O)(=O)c3ccc(Cl)cc3)CC2)c2ccccc2n1C`: the inhibition (viability loss, TRAIL sensitization) is 9.41%. To `C=C1C(=O)[C@]23C[C@H]1CCC2[C@@]1(C)C(C[C@@H]3O)[C@](C)(C(=O)O)CC[C@@H]1O` (some centres undefined) belongs 25.6%; to `C[C@@H]1CC2=C(C(=O)OC(C)(C)O2)[C@@H](C2CC2)O1`, -8.67%; to `CN(C)NC(=O)C(NC(=O)c1ccc(N)cc1)C12CC3CC(CC(C3)C1)C2` (centres undefined), -0.166%. Consider `COc1ccc(N2CCN(C(=O)C3CCN(S(=O)(=O)c4ccc(C)cc4)CC3)CC2)cc1`, for which the inhibition (viability loss, TRAIL sensitization) is -4.63%.
